# Laboratory results taken from ChEMBL document CHEMBL1157539, “Thousands of chemical starting points for antimalarial lead identification” (Nature, 2010).
# System: Plasmodium falciparum
# Test: GSK_TCMDC: Inhibition of Plasmodium falciparum 3D7 in whole red blood cells, using parasite LDH activity as an index of growth. Test compounds present at 2uM
# Format: functional
row,SMILES,Inhibition
1,COc1ccc(-c2cnc(NCc3ccccc3)nc2)cc1CNC1CCN(C)CC1.O=C(O)C(F)(F)F,96%
2,COc1ccc(CC(=O)Nc2ccc(Nc3nc(C)cc(N(C)C)n3)cc2)cc1,97%
3,O=C(Nc1cccc(-c2nn3ccccc3c2-c2ccnc(Nc3ccc(C(=O)N4CCOCC4)cc3)n2)c1)c1c(F)cccc1F,99%
4,O=C(c1ccco1)N1CCN(c2ccc([N+](=O)[O-])c(NC3CC3)c2)CC1,100%
5,O=C(NCCCCN1CCC(c2c[nH]c3ccccc23)CC1)c1ccc(-c2ccc(C(F)(F)F)cc2)cc1,98%
6,Cc1[nH]cnc1CSCCNC(=N)NCCCCCCCCNC(=N)NCCSCc1nc[nH]c1C.Cl,96%
7,CCOc1cc(C(=O)NC2CCN(Cc3ccccc3)CC2)ccc1-c1nc2cc(Cl)ccc2[nH]1,100%
8,CC1CCN(C(=O)C(Cc2c[nH]c3ccccc23)NS(=O)(=O)c2ccc(Cl)cc2)CC1 (stereo not given),100%
9,Cc1cnc(Nc2cccc(CCN3CCOCC3)c2)nc1NC(C)C.Cl,97%
10,CN(C)CCNCc1nc(-c2ccc3c(Nc4ccc(Cl)cc4F)ccnc3c2)cs1,100%
11,O=C(Nc1ccc(Br)cc1)N(CCN1CCOCC1)CC(O)COCc1ccc(Cl)c(Cl)c1.O=C(O)C(F)(F)F (stereo not given),94%
12,O=C(Nc1cccc(CN2CCN(Cc3ccc(O)cc3)CC2)c1)c1cc2ccccc2s1.O=C(O)C(F)(F)F,100%
13,CCc1ccc(NC(=O)c2cccc(CN3CCCN(Cc4ccc(OC)cc4)CC3)c2)cc1.O=C(O)C(F)(F)F,97%
14,Br.Oc1ccc(CCNCCCCCCNCCc2ccc(Cl)cc2)c(Cl)c1O,100%
15,CCn1ccc2c(N3CCCCS3(=O)=O)cc(C(=O)N[C@@H](Cc3ccccc3)[C@H](O)CNC(C)(C)CCCC(C)C)cc21,96%
16,CC(NCC(O)Cn1c2ccccc2c2ccccc21)c1ccccc1.O=C(O)c1ccccc1 (stereo not given),96%
17,CC(C)(C(=O)Nc1ccc(C2CCC(NCC3CC3)CC2)c(Cl)c1)c1ccc(C(F)(F)F)cc1 (stereo not given),97%
18,COc1ccc(C(=O)N2CCC3(CC2)C(=O)N(CC(=O)NCC2CCCCC2)CN3c2ccccc2)c(OC)c1,100%

row,SMILES,Inhibition
1,CCN(CC)/C(=N/C(=N)NCc1cccc(Cl)c1)NCCCCCCN/C(=N\C(=N)NCc1cccc(Cl)c1)N(CC)CC,99%
2,O=[N+]([O-])c1ccc(C(O)P(=O)(c2ccccc2)c2ccccc2)cc1 (stereo not given),98%
3,FC(F)(F)c1ccc2[nH]c(-c3ccc(-c4cccc(CN5CCN(CCN6CCOCC6)CC5)c4)cc3)nc2c1.O=C(O)C(F)(F)F,98%
4,O=c1cc(NCC2(CNCc3cn(Cc4ccccc4)c4ccccc34)CCCCC2)[nH]c2ccccc12,100%
5,COc1cc2nc(N3CCC(CNC(=O)c4ccc(-c5ccc(C#N)cc5)cc4)CC3)nc(N)c2cc1OC,100%
6,O=C(Nc1cccc(C(F)(F)F)c1)c1cccc(S(=O)(=O)NCC2CCCN(Cc3ccccc3)C2)c1.O=C(O)C(F)(F)F (stereo not given),94%
7,CC(C)NCc1ccc(-c2ccc(NS(=O)(=O)c3cccc4cccnc34)cc2)cc1.O=C(O)C(F)(F)F,90%
8,CN(C)CC1CCCN1Cc1ccccc1-c1cnn(C)c(=O)c1Oc1ccc(F)cc1.O=C(O)C(F)(F)F (stereo not given),91%
9,CCC(c1ccccc1)c1nn2c(-c3cccs3)nnc2s1 (stereo not given),97%
10,Cc1nc(C)c(-c2ccc(-c3ccc(F)cc3)cc2)c(O)c1Br,94%
11,COC(=O)c1ccc(-c2ccc(-c3cccnc3)cc2C)cc1,100%
12,O=[N+]([O-])c1cc(/C=N/Nc2nc3nonc3nc2Nc2ccc(F)cc2)c(Cl)cc1Cl,98%
13,COc1ccc2ncc(F)c(CCN3CC[C@@H](CNCc4nc5c(cc4C)SCC(=O)N5)C3)c2n1.Cl,91%
14,COc1ccc2nccc([C@@H](O)CN3CCC(NCCc4c[nH]c5ccccc45)CC3)c2c1.O=C(O)C(=O)O,98%
15,CC[C@H]1CN(Cc2ccccc2Br)CC[C@H]1CCCc1ccnc2ccc(O)cc12,86%
16,COc1ccccc1N1CCN(CCCCNC(=O)c2ccc(NC(=O)c3cc4ccccc4o3)cc2)CC1,84%
17,COc1ccc(-c2ccc(NC(=O)c3ccc(C#N)cc3)cc2)cc1CN(C)CCN(C)C.O=C(O)C(F)(F)F,96%
